High-throughput results (PubChem)
An excerpt weighted towards active compounds, which were near 7.3% of everything screened.
SMN2 splice enh: enhancers of SMN2 splice variant expression. HEK293 SMN2-luciferase splicing reporter, luminescence, 30-36 h. AID 1458. hit rate 2.8% among 210,000. Potency, µM (top dose mostly 46.1 µM), for inactives: at the top dose activity change, positive = activation, most hits filed as activators; note: % of control where 0% means no effect; nearly all actives have a fitted effect of over 55% in size
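qHTS luciferase splicing reporter: luminescence rises when SMN2 exon 7 is included in transfected HEK293 cells. Compound exposure lasted 30-36 h at 37C, with 4.5 mM final sodium butyrate as control, followed by a ONE-Glo read.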
ELG1 genotoxic: induces genotoxicity in HEK293T cells with luciferase-tagged ELG1; Potency, µM (doses to about 46 µM), inactives show at the highest dose activity change, positive = activation, most hits filed as activators; AID 504466; hit rate 1.3% among 330,000; HEK293T ELG1-luciferase reporter, luminescence, 16 h; note: % of control where 0% means no effect; nearly all actives have a fitted effect of over 60% in size
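Screening used a luciferase reporter fused to human ELG1 in HEK293T cells. Luminescence was read on a CCD plate imager after 16 hr exposure and 30 min ONE-Glo incubation.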
KinaseGlo FLuc: counter-screen: inhibitors of Kinase-Glo firefly luciferase | Kinase-Glo luciferase, ATP luminescence, 8 min | Potency, µM (titrated, usually from 38.3 µM), inactives show at the highest dose activity change, negative = inhibition, usual class: inhibitors | hit rate 0.28% among 200,000; note: % is set by controls: 0 for no effect and ±100 for the full control effect; nearly all actives have a fitted effect of over 60% in size
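Kinase-Glo luciferase light output from ATP and luciferin was measured with 10 uM ATP, within the enzyme's linear range. Buffer: 50 mM imidazole pH 7.2, 50 mM KCl, 7 mM MgCl2, 0.01% Tween 20, 0.05% BSA; luminescence read after 8 min at ambient temperature.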
Rab9 promoter act: Rab9 promoter activation. Huh7 Rab9 promoter-luciferase reporter, luminescence, 24 h. Potency, µM (titrated, usually from 9.22 µM), without a hit: top-dose activation, negative = inhibition, usual class: activators. hit rate 2.8% among 320,000; note: % of control where 0% means no effect; nearly all actives have a fitted effect of over 60% in size
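Luminescence from Amplite-detected luciferase (10 minutes, ambient) reports Rab9 promoter activation. Before that, stable Rab9-luciferase Huh7 cells (1500/well, reduced-serum OP-MEM I plus 10% FBS) were exposed to compound for 24 hours at 37C.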
NPC1 promoter act: NPC1 promoter activation; Huh7 NPC1 promoter luciferase reporter, 24 h; Potency, µM (series often up to 9.22 µM), inactives show top-dose activation, most hits filed as activators; hit rate 2.4% among 320,000; note: % of control where 0% means no effect; nearly all actives have a fitted effect of over 60% in size
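Stably transfected Huh7 (NPC1 promoter→luciferase), 1500 cells/well in Opti-MEM + 10% FBS, 2 h settle, then compound 24 h at 37 °C. Luminescence after 10 min with Amplite reagent.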
FLuc modulator: counter-screen for miR-21 project: firefly luciferase inhibitors or activators; P08659; purified FLuc, Km substrates, luminescence inhibition; Potency, µM (top dose mostly 57.5 µM), inactives show at the top dose activity change, negative = inhibition, hits mostly inhibitors; hit rate 6.9% among 360,000; AID 588342;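 note: plate controls were vehicle for no effect and reference inhibitor for full effect; nearly all actives have a fitted effect of over 55% in size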
Target sequence (P08659 whole entry, looked up): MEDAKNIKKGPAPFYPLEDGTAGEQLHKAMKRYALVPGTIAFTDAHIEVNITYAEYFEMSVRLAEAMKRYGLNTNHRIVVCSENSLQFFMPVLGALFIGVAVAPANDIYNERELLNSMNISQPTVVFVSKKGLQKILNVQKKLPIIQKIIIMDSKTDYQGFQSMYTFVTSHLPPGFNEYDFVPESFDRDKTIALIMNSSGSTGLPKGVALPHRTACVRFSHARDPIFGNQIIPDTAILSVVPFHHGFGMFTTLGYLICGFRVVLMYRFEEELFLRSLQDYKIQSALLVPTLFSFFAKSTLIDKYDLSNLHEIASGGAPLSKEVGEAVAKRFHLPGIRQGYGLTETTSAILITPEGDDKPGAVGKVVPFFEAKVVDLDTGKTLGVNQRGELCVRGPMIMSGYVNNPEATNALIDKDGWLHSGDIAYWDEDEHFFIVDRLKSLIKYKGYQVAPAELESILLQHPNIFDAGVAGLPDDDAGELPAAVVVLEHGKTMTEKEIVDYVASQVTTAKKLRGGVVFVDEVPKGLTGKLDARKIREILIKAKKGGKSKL
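Purified P. pyralis luciferase (10nM final) with 10uM D-luciferin and 10uM ATP (Km levels) in 50mM Tris acetate pH 7.5, 10mM Mg acetate, 0.01% Tween-20, 0.05% BSA; qHTS 6-point titration, ~60 µM downward; luminescence read.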
* hit, by the source's call; [ ] = remark or other dose. Calls come from the whole dose curve; as a rule, active = well fitted curve in the direction sought with a large enough effect; inconclusive = small, poorly fitted or top-dose-only effect, or another doubt; inactive = no such curve, though single readings can be large; an effect the other way counts as inactive or inconclusive. Potency is the fitted concentration of half-maximal effect.

`c1ccc2nc3c(nc2c1)sc1nc2ccccc2n13` gave SMN2 splice enh 36%, ELG1 genotoxic -2%, KinaseGlo FLuc -5%, Rab9 promoter act 0%, NPC1 promoter act -7% and FLuc modulator 3%.
For Cc1ccc2scc(N3CCc4ccccc4C3)c(=O)c2c1 the results were FLuc modulator 4.8µM*.
`CCOC(=O)c1sc(NC(C)=O)cc1C` gave SMN2 splice enh 2%, ELG1 genotoxic -1%, KinaseGlo FLuc 0%, Rab9 promoter act -2%, NPC1 promoter act 0% and FLuc modulator -10%.
For O=C(Cn1c(=O)nc(-c2ccccc2)c2ccccc21)Nc1ccc(Cl)cc1F the results were SMN2 splice enh -5% and FLuc modulator 0%.
For COc1ccc(C(CNC(=O)c2ccco2)N2CCOCC2)cc1 (stereo unspecified) the results were ELG1 genotoxic 7%, Rab9 promoter act 3% and NPC1 promoter act -2%.
Screening COc1cc(C(c2c(C)[nH][nH]c2=O)c2c(C)[nH][nH]c2=O)ccc1OCc1ccc([N+](=O)[O-])cc1 returned SMN2 splice enh 18µM*, ELG1 genotoxic 18µM*, KinaseGlo FLuc 20%, Rab9 promoter act 0%, NPC1 promoter act 19% and FLuc modulator -20%.
CN(C)c1nc(N)nc(CSc2nc3cc(Cl)ccc3o2)n1 was read as SMN2 splice enh 4%, ELG1 genotoxic 7.3µM*, KinaseGlo FLuc -1%, Rab9 promoter act inconclusive, NPC1 promoter act inconclusive and FLuc modulator inconclusive.
Screening O=C(Nc1cccc([N+](=O)[O-])c1)Nc1cccc([N+](=O)[O-])c1 returned SMN2 splice enh -29%, ELG1 genotoxic -17%, KinaseGlo FLuc 0%, Rab9 promoter act -6%, NPC1 promoter act -1% and FLuc modulator -1%.
COc1cc(C(=O)Nc2ccc3c(c2)C(=O)c2ccccc2C3=O)cc(OC)c1OC was read as SMN2 splice enh 5%[1.84 µM], ELG1 genotoxic 0%, KinaseGlo FLuc -1%, Rab9 promoter act -2%, NPC1 promoter act -4% and FLuc modulator 1%.
`COc1ccc(CNC(=S)Nc2cccc(OC)c2)cc1` gave ELG1 genotoxic -3%, Rab9 promoter act 0%, NPC1 promoter act 0% and FLuc modulator 3%.
COc1ccc(Nc2nc(-c3cccs3)cs2)cc1 was read as SMN2 splice enh 10µM*, ELG1 genotoxic 1.5µM*, KinaseGlo FLuc -7%, Rab9 promoter act 2µM*, NPC1 promoter act 2.5µM* and FLuc modulator 0.67µM*.
O=C(Nc1cccc(-c2cn3cccnc3n2)c1)Nc1ccccc1F was read as SMN2 splice enh -8%, ELG1 genotoxic -12%, KinaseGlo FLuc -2%, Rab9 promoter act inconclusive, NPC1 promoter act -4% and FLuc modulator 13µM*.
For Cc1ccc(/C=N/NC(=O)c2csc3c2CCCC3)cc1 the results were SMN2 splice enh 24%, ELG1 genotoxic inconclusive, KinaseGlo FLuc -1%, Rab9 promoter act 24%, NPC1 promoter act 0% and FLuc modulator 11µM*.
CCc1ccccc1-n1c(SCC(=O)Nc2ccc3c(c2)OCCO3)nc2[nH]ncc2c1=O was read as SMN2 splice enh -16%, ELG1 genotoxic inconclusive, KinaseGlo FLuc 8%, Rab9 promoter act 5%, NPC1 promoter act 0% and FLuc modulator 17µM*.
`CCC(Oc1ccccc1)C(=O)Nc1ccc(O)c(-c2nc3cc(C)ccc3o2)c1` (stereo unspecified) gave FLuc modulator 15µM*.
For O=C(N/N=C\C=C\c1ccc2c(c1)OCO2)c1cccnc1 the results were SMN2 splice enh -1%, ELG1 genotoxic 4%, KinaseGlo FLuc 0%, Rab9 promoter act 3%, NPC1 promoter act 8% and FLuc modulator 17µM*.
Screening CCOC(=O)c1c(NC(=O)c2c(-c3ccccc3)noc2C)sc(C)c1-c1ccccc1 returned SMN2 splice enh 0.71µM*, ELG1 genotoxic -9%, KinaseGlo FLuc -5%, Rab9 promoter act 21%, NPC1 promoter act -11% and FLuc modulator -1%.
`Cn1cccc1C(=O)NCCc1ccc(Cl)cc1` gave ELG1 genotoxic inconclusive, Rab9 promoter act 2.5µM*, NPC1 promoter act 2.8µM* and FLuc modulator 15µM*.
`Cc1ccccc1OCC(=O)OCC(=O)c1cc(C)n(C2CC2)c1C` gave ELG1 genotoxic 4%, Rab9 promoter act 1%, NPC1 promoter act -4% and FLuc modulator inconclusive.
Screening O=C(Nc1cccc(Cl)c1)C1=Cc2cc(Cl)ccc2OC1 returned SMN2 splice enh -4%, ELG1 genotoxic -6%, KinaseGlo FLuc -3%, Rab9 promoter act -9%, NPC1 promoter act -5% and FLuc modulator -20%.
CC(C)(C)c1ccc(C(=O)Nc2cccc(-n3cnnn3)c2)cc1 was read as ELG1 genotoxic -7%, Rab9 promoter act inconclusive, NPC1 promoter act inconclusive and FLuc modulator 0.6µM*.
For Cc1ccc(/C=N/NC(=O)c2cc(-c3ccccc3)nc3ccccc23)o1 the results were ELG1 genotoxic 1%, Rab9 promoter act -2%, NPC1 promoter act -17% and FLuc modulator 12µM*.
CC(C)CN=CC1=C(O)c2ccccc2C1=O was read as ELG1 genotoxic inconclusive, Rab9 promoter act 1µM*, NPC1 promoter act 1.8µM* and FLuc modulator 12µM*.
O=C(NCc1ccc2c(c1)OCO2)c1cnc2n(c1=O)CCS2 was read as SMN2 splice enh 7%, ELG1 genotoxic -1%, KinaseGlo FLuc 0%, Rab9 promoter act -6%, NPC1 promoter act 3% and FLuc modulator -1%.
For CN1CCN(C(=O)c2c(NC(=O)c3ccco3)sc3c2CCC(C(C)(C)C)C3)CC1 (stereo unspecified) the results were SMN2 splice enh -16%, ELG1 genotoxic 0%, KinaseGlo FLuc -2%, Rab9 promoter act 5%, NPC1 promoter act 2% and FLuc modulator -6%.
`O=C(OCc1nnc(-c2ccc(Cl)cc2)o1)c1ccncc1` gave SMN2 splice enh -1%, ELG1 genotoxic -2%, KinaseGlo FLuc -9%, Rab9 promoter act -3%, NPC1 promoter act 8% and FLuc modulator inconclusive.
For S=C(N/N=C/c1ccccc1)N1CCOCC1 the results were SMN2 splice enh 1%, ELG1 genotoxic 2%, KinaseGlo FLuc -6%, Rab9 promoter act -4%, NPC1 promoter act 12% and FLuc modulator 24µM*.
For CCOC(=O)/C(=C\c1ccc(OC)c(OC)c1)C(=O)c1cccnc1 the results were ELG1 genotoxic -1%, Rab9 promoter act -1%, NPC1 promoter act 4% and FLuc modulator -2%.
